# Reference: PubChem BioAssay (NCI)
# The panel holds about 79,000 compounds, 15% with a hit somewhere; the sample as a whole holds those more often. A number with no mark means an inactive call. The source made the active and inactive calls. Rule as the data show it: active = growth inhibition above about 70%; inactive = the rest.
# Legend:
# [1] = NCI Yeast Anticancer Drug Screen. Data for the rad52 strain (AID 147);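 also: 0% = growth of vehicle-treated control cultures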; settings: S. cerevisiae rad52 mutant growth inhibition, active compounds read high
# In short: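 The repair-mutant yeast strain was incubated with compounds, then growth was read and inhibition derived relative to vehicle.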
# [2] = NCI Yeast Anticancer Drug Screen. Data for the wt1 strain (AID 149);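 also: 0% = growth of vehicle-treated wt1 cultures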; settings: S. cerevisiae wt1 strain (SPY 50644) growth inhibition, active compounds read high
# In short: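 Each compound is tested on wt1 yeast and the loss of growth versus vehicle gives the inhibition value.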
# [3] = NCI Yeast Anticancer Drug Screen. Data for the rad50EPP+ strain (AID 151);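 also: 0% = growth of vehicle-treated control cultures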; settings: S. cerevisiae rad50 mutant strain, active compounds read high
# In short: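 Vehicle-normalised growth inhibition; rad50EPP+ yeast strain, altered in DNA damage repair, compound-treated.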
# [4] = NCI Yeast Anticancer Drug Screen. Data for the mgt1 strain (AID 153); settings: S. cerevisiae mgt1 mutant growth inhibition, active compounds read high
# In short: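 Vehicle-normalized growth inhibition is determined in mgt1 yeast, a strain selected for a defined alteration in DNA repair or cell cycle control.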
# [5] = NCI Yeast Anticancer Drug Screen. Data for the rad50 strain (AID 155);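 also: 0% = growth of vehicle-only cultures of the same strain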; settings: S. cerevisiae rad50 strain growth inhibition, active compounds read high
# In short: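 Vehicle-treated cultures provide the reference for the growth inhibition reported for compound-exposed, repair-deficient yeast.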
# [6] = NCI Yeast Anticancer Drug Screen. Data for the mec2-1 strain (AID 157); settings: S. cerevisiae mec2-1 strain, active compounds read high
# In short: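 Mutant yeast (mec2-1) grown with compound; growth inhibition relative to vehicle control reported.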
# [7] = NCI Yeast Anticancer Drug Screen. Data for the rad14 strain (AID 159);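 also: 0% = growth of vehicle-treated control cultures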; settings: S. cerevisiae rad14 strain growth inhibition, active compounds read high
# In short: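 Inhibition of growth is reported for a repair-deficient yeast mutant following compound treatment, calculated relative to cultures that received vehicle.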
# [8] = NCI Yeast Anticancer Drug Screen. Data for the sgs1 mgt1 strain (AID 161);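 also: 0% = growth of cultures given vehicle only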; settings: S. cerevisiae sgs1 mgt1 strain, active compounds read high
# In short: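 This yeast growth screen uses a strain with defined DNA-repair lesions; compound-treated growth is compared with vehicle-treated growth.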
# [9] = NCI Yeast Anticancer Drug Screen. Data for the CLN2oe strain (AID 163);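 also: 0% = growth of vehicle-only control cultures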; settings: S. cerevisiae CLN2oe strain, active compounds read high
# In short: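 Compounds are applied to yeast harbouring a defined cell-cycle control change; reduced growth compared with vehicle-treated controls gives the value.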
# [10] = NCI Yeast Anticancer Drug Screen. Data for the cln2 rad14 strain (AID 165);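 also: 0% = growth equal to vehicle treated cultures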; settings: S. cerevisiae cln2 rad14 strain, active compounds read high
# In short: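 Readout is yeast growth inhibition versus vehicle-treated controls, using a strain with cln2 and rad14 alterations exposed to compound.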
# [11] = NCI Yeast Anticancer Drug Screen. Data for the bub3 strain (AID 167); settings: S. cerevisiae bub3 mutant strain, active compounds read high
# In short: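 Mutant yeast screening strain plus compound; vehicle-treated cultures serve as the 0% inhibition reference.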
# [12] = NCI Yeast Anticancer Drug Screen. Data for the wt2 strain (AID 169); settings: S. cerevisiae wt2 strain growth inhibition, active compounds read high
# In short: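 Against vehicle-treated controls, the growth of yeast exposed to each compound was compared, and the inhibition was recorded.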
# [13] = NCI Yeast Anticancer Drug Screen. Data for the mlh1 strain (AID 171);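 also: 0% = growth of vehicle-treated control cultures of the same strain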; settings: S. cerevisiae mlh1 strain growth inhibition, active compounds read high
# In short: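 Measured: yeast growth. Reference: vehicle-treated controls. Organism: strain with a defined alteration affecting DNA damage repair or cell cycle control, treated with compound.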
# [14] = NCI Yeast Anticancer Drug Screen. Data for the sgs1 strain (AID 173);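 also: 0% = growth of vehicle-only control cultures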; settings: S. cerevisiae sgs1 mutant, active compounds read high
# In short: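 Each compound was added to cultures of the altered yeast strain. Growth was recorded, and inhibition was derived by comparison with vehicle controls.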
# [15] = NCI Yeast Anticancer Drug Screen. Data for the mlh1 rad18 strain (AID 175); settings: S. cerevisiae mlh1 rad18 strain growth inhibition, active compounds read high
# In short: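 Genetically defined yeast (DNA repair-deficient) exposed to compounds; growth inhibition determined relative to vehicle.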
# [16] = NCI Yeast Anticancer Drug Screen. Data for the rad18 strain (AID 177); settings: S. cerevisiae rad18 mutant growth inhibition, active compounds read high
# In short: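 Vehicle-treated cultures served as the baseline for scoring compound-induced growth inhibition in DNA-repair-mutant yeast.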
# [17] = at 5.0 µM (retest, dose inferred, filed as 0.5)
# [18] = at 50.0 µM (retest, dose inferred, filed as 5.0)
structure (smiles),measurement,setting,value
CC1(C)OC(=O)C(=Cc2ccc([N+](=O)[O-])s2)C(=O)O1,growth inhibition,[1]; at 1.2 µM,-17%
same,growth inhibition,[1]; at 3.7 µM,-35%
same,growth inhibition,[1]; at 11.0 µM,-31%
same,growth inhibition,[1]; at 33.0 µM,-14%
same,growth inhibition,[1]; at 100.0 µM,98% (active)
same,growth inhibition,[2]; at 1.2 µM,-28%
same,growth inhibition,[2]; at 3.7 µM,-33%
same,growth inhibition,[2]; at 11.0 µM,-14%
same,growth inhibition,[2]; at 33.0 µM,32%
same,growth inhibition,[2]; at 100.0 µM,35%
same,growth inhibition,[3]; at 1.2 µM,-17%
same,growth inhibition,[3]; at 3.7 µM,-20%
same,growth inhibition,[3]; at 11.0 µM,-2%
same,growth inhibition,[3]; at 33.0 µM,86% (active)
same,growth inhibition,[3]; at 100.0 µM,88% (active)
same,growth inhibition,[4]; at 1.2 µM,-8%
same,growth inhibition,[4]; at 3.7 µM,15%
same,growth inhibition,[4]; at 11.0 µM,26%
same,growth inhibition,[4]; at 33.0 µM,95% (active)
same,growth inhibition,[4]; at 100.0 µM,50%
same,growth inhibition,[5]; at 1.2 µM,-9%
same,growth inhibition,[5]; at 3.7 µM,-7%
same,growth inhibition,[5]; [17],28%
same,growth inhibition,[5]; at 11.0 µM,-13%
same,growth inhibition,[5]; at 33.0 µM,-6%
same,growth inhibition,[5]; [18],89% (active)
same,growth inhibition,[5]; at 50.0 µM,68.6%
same,growth inhibition,[5]; at 100.0 µM,98% (active)
same,growth inhibition,[6]; at 1.2 µM,-28%
same,growth inhibition,[6]; at 3.7 µM,-5%
same,growth inhibition,[6]; [17],23%
same,growth inhibition,[6]; at 11.0 µM,-23%
same,growth inhibition,[6]; at 33.0 µM,12%
same,growth inhibition,[6]; [18],99% (active)
same,growth inhibition,[6]; at 50.0 µM,89.3% (active)
same,growth inhibition,[6]; at 100.0 µM,70% (active)
same,growth inhibition,[7]; at 1.2 µM,-12%
same,growth inhibition,[7]; at 3.7 µM,-5%
same,growth inhibition,[7]; at 11.0 µM,2%
same,growth inhibition,[7]; at 33.0 µM,9%
same,growth inhibition,[7]; at 100.0 µM,99% (active)
same,growth inhibition,[8]; [17],56%
same,growth inhibition,[8]; [18],100% (active)
same,growth inhibition,[8]; at 50.0 µM,90% (active)
same,growth inhibition,[9]; at 1.2 µM,14%
same,growth inhibition,[9]; at 3.7 µM,26%
same,growth inhibition,[9]; at 11.0 µM,29%
same,growth inhibition,[9]; at 33.0 µM,63%
same,growth inhibition,[9]; at 100.0 µM,97% (active)
same,growth inhibition,[10]; [17],47%
same,growth inhibition,[10]; [18],81% (active)
same,growth inhibition,[10]; at 50.0 µM,30.8%
same,growth inhibition,[11]; at 1.2 µM,-18%
same,growth inhibition,[11]; at 3.7 µM,-13%
same,growth inhibition,[11]; [17],48%
same,growth inhibition,[11]; at 11.0 µM,-8%
same,growth inhibition,[11]; at 33.0 µM,60%
same,growth inhibition,[11]; [18],100% (active)
same,growth inhibition,[11]; at 50.0 µM,85% (active)
same,growth inhibition,[11]; at 100.0 µM,5%
same,growth inhibition,[12]; at 1.2 µM,0%
same,growth inhibition,[12]; at 3.7 µM,-9%
same,growth inhibition,[12]; at 11.0 µM,-7%
same,growth inhibition,[12]; at 33.0 µM,62%
same,growth inhibition,[12]; at 100.0 µM,71% (active)
same,growth inhibition,[13]; at 1.2 µM,-28%
same,growth inhibition,[13]; at 3.7 µM,-24%
same,growth inhibition,[13]; at 11.0 µM,-33%
same,growth inhibition,[13]; at 33.0 µM,38%
same,growth inhibition,[13]; at 100.0 µM,71% (active)
same,growth inhibition,[14]; at 1.2 µM,-31%
same,growth inhibition,[14]; at 3.7 µM,-25%
same,growth inhibition,[14]; at 11.0 µM,-15%
same,growth inhibition,[14]; at 33.0 µM,48%
same,growth inhibition,[14]; at 100.0 µM,98% (active)
same,growth inhibition,[15]; [17],10%
same,growth inhibition,[15]; [18],51%
same,growth inhibition,[15]; at 50.0 µM,92.3% (active)
same,growth inhibition,[16]; at 1.2 µM,10%
same,growth inhibition,[16]; at 3.7 µM,21%
same,growth inhibition,[16]; at 11.0 µM,32%
same,growth inhibition,[16]; at 33.0 µM,85% (active)
same,growth inhibition,[16]; at 100.0 µM,69%
C[n+]1c(-c2ccc(/C=N/NC(=O)c3ccc(C(=O)N/N=C/c4ccc(-c5cn6ccccc6[n+]5C)cc4)cc3)cc2)cn2ccccc21,growth inhibition,[1]; at 1.2 µM,5%
same,growth inhibition,[1]; at 3.7 µM,14%
same,growth inhibition,[1]; at 11.0 µM,29%
same,growth inhibition,[1]; at 33.0 µM,54%
same,growth inhibition,[1]; at 100.0 µM,60%
same,growth inhibition,[2]; at 1.2 µM,9%
same,growth inhibition,[2]; at 3.7 µM,16%
same,growth inhibition,[2]; at 11.0 µM,26%
same,growth inhibition,[2]; at 33.0 µM,25%
same,growth inhibition,[2]; at 100.0 µM,25%
same,growth inhibition,[3]; at 1.2 µM,69%
same,growth inhibition,[3]; at 3.7 µM,86% (active)
same,growth inhibition,[3]; at 11.0 µM,94% (active)
same,growth inhibition,[3]; at 33.0 µM,94% (active)
same,growth inhibition,[3]; at 100.0 µM,94% (active)
same,growth inhibition,[4]; at 1.2 µM,13%
same,growth inhibition,[4]; at 3.7 µM,22%
same,growth inhibition,[4]; at 11.0 µM,42%
same,growth inhibition,[4]; at 33.0 µM,84% (active)
same,growth inhibition,[4]; at 100.0 µM,71% (active)
same,growth inhibition,[5]; at 1.2 µM,6%
same,growth inhibition,[5]; at 3.7 µM,10%
same,growth inhibition,[5]; [17],15%
same,growth inhibition,[5]; at 11.0 µM,16%
same,growth inhibition,[5]; at 33.0 µM,55%
same,growth inhibition,[5]; [18],92% (active)
same,growth inhibition,[5]; at 50.0 µM,81.2% (active)
same,growth inhibition,[5]; at 100.0 µM,79% (active)
same,growth inhibition,[6]; at 1.2 µM,7%
same,growth inhibition,[6]; at 3.7 µM,13%
same,growth inhibition,[6]; [17],-7%
same,growth inhibition,[6]; at 11.0 µM,23%
same,growth inhibition,[6]; at 33.0 µM,41%
same,growth inhibition,[6]; [18],63%
same,growth inhibition,[6]; at 50.0 µM,49.4%
same,growth inhibition,[6]; at 100.0 µM,76% (active)
same,growth inhibition,[7]; at 1.2 µM,-1%
same,growth inhibition,[7]; at 3.7 µM,3%
same,growth inhibition,[7]; at 11.0 µM,15%
same,growth inhibition,[7]; at 33.0 µM,66%
same,growth inhibition,[7]; at 100.0 µM,60%
same,growth inhibition,[8]; [17],24%
same,growth inhibition,[8]; [18],62%
same,growth inhibition,[8]; at 50.0 µM,70.7% (active)
same,growth inhibition,[9]; at 1.2 µM,-2%
same,growth inhibition,[9]; at 3.7 µM,0%
same,growth inhibition,[9]; at 11.0 µM,13%
same,growth inhibition,[9]; at 33.0 µM,30%
same,growth inhibition,[9]; at 100.0 µM,38%
same,growth inhibition,[10]; [17],16%
same,growth inhibition,[10]; [18],78% (active)
same,growth inhibition,[10]; at 50.0 µM,51.4%
same,growth inhibition,[11]; at 1.2 µM,-5%
same,growth inhibition,[11]; at 3.7 µM,2%
same,growth inhibition,[11]; [17],-1%
same,growth inhibition,[11]; at 11.0 µM,13%
same,growth inhibition,[11]; at 33.0 µM,70% (active)
same,growth inhibition,[11]; [18],91% (active)
same,growth inhibition,[11]; at 50.0 µM,69.7%
same,growth inhibition,[11]; at 100.0 µM,76% (active)
